# A selection: hits, their analogues and other compounds. The true share with any hit is near 3%.
# SENP8 block-1 – blocks the human protease SENP8. purified SENP8, Z-RLRGG-aminoluciferin cleavage, luminescence. inhibition, % at 10 µM. 330,000 tested, 1.2% active. AID 2540; in the data active means inhibition above about 50%
# TRAIL sens C8 – sensitizes caspase-8 expressing cells to TRAIL | NB7+C8 cells + TRAIL, ATPlite viability luminescence | inhibition (viability loss, TRAIL sensitization), % at 10 µM | 360,000 tested, 1% active | AID 624354;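 active means compounds causing at least 50% loss of cell viability in the single-dose screen, relative to plate controls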
# SENP7 inh – inhibitors of human SENP7 protease. inhibition, % at 5 µM. recombinant SENP7, Z-RLRGG-aminoluciferin luminescence, 40 min. Q9BQF6. 330,000 tested, 1.5% active;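 active means inhibition above about 50% at the single test dose, limit read from the data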;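 further: plate controls were DMSO with enzyme for no effect and no enzyme buffer wells for full effect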
# PPC-1+TRAIL kill – kills PPC-1 cancer cells in the presence of TRAIL; AID 1443; cell killing (% activity), % at 4 µM or 5 µM; 220,000 tested, 0.41% active; PPC-1 cells + TRAIL, ATPLite viability luminescence;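 active means cell killing above 50% in the first pass at 4 µM, then a duplicate retest at 5 µM averaging 50% or more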;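 further: plate controls were cells with TRAIL plus DMSO for no effect and medium-only wells lacking cells for full effect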
# SENP6 inh – inhibitors of human SENP6 protease; Q9GZR1; Recombinant SENP6 catalytic domain, aminoluciferin luminescence; inhibition, % at 10 µM; 330,000 tested, 1.8% active;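 active means inhibition above about 50% at the single tested dose, limit read from the data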;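 further: plate controls were DMSO wells with enzyme for no effect and DMSO wells lacking enzyme for full effect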
# Target sequence (Q9GZR1 628-1112 limits assumed): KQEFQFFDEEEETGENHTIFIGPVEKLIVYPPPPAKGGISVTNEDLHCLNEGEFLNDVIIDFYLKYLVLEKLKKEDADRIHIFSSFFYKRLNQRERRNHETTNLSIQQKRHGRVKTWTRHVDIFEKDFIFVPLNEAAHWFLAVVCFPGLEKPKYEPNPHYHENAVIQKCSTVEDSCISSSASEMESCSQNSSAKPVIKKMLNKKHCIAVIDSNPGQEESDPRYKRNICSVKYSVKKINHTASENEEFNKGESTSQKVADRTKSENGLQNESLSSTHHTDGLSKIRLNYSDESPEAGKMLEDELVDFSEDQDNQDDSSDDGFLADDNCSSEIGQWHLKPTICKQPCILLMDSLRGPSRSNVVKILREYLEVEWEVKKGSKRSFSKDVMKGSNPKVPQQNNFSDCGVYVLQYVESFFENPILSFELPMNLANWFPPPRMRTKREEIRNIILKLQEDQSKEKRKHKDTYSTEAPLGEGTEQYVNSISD
# SENP8 block-2 – inhibitors of human SENP8 protease. Q96LD8. recombinant SENP8, Nedd8 substrate fluorescence. inhibition, % at 20 µM. 360,000 tested, 0.64% active; in the data active means inhibition mostly above about 40%, no sharp cut-off; inactive means mostly below about 27%
# SENP8 inh conf – SENP8 (human) inhibition, single concentration confirmation. shares compounds with SENP8 block-2. purified SENP8, Nedd8-AMC/pro-Nedd8 cleavage fluorescence, 30 min. inhibition, % at 25 µM. 1,400 tested, 15% active. AID 624319; in the data active means inhibition mostly above about 39%, no sharp cut-off; inactive means mostly below about 34%
# * marks the source's active call; other numbers are inactive results; . = not tested or not shown.
SMILES,SENP8 block-1,TRAIL sens C8,SENP7 inh,PPC-1+TRAIL kill,SENP6 inh,SENP8 block-2,SENP8 inh conf
CSCCC1NC(=O)C(C(C)=NNC(N)=O)=C1O (centres undefined),.,-11.0,.,.,.,8.2,.
COC(C)(C)[C@@H](O)COc1c2ccoc2cc2oc(=O)ccc12,1.3,-0.8,6.9,.,2.7,-105.4,.
C/C=C(/C)C(=O)OC1CC(C)(C)C[C@H]2C3=CC[C@@H]4[C@@]5(C)CCC(O[C@@H]6O[C@@H](C(=O)O)[C@@H](O)C(O[C@@H]7OC[C@H](O)[C@@H](O)[C@@H]7O[C@@H]7OC(CO)C(O)[C@@H](O)[C@@H]7O)C6O[C@@H]6OC(CO)C(O)C(O)C6O)[C@@](C)(CO)[C@@H]5CC[C@]4(C)[C@]3(C)CC(O)[C@@]12CO (some centres undefined),0.9,-3.0,3.4,.,-2.7,1.2,.
C/C=C/c1ccc(OCCCn2cncn2)c(OC)c1,-8.3,-7.1,-15.2,48.6,-9.7,47.1*,12.3
Cc1ccccc1C(=O)Nc1ccc(-c2nnc(SC(C)C(=O)O)n2C)cc1 (centres undefined),-4.3,9.4,-11.0,-15.6,-13.2,41.0*,16.0
O=C(/C=C/c1ccc(Cl)cc1)N1CCN(c2ccc(Cl)cc2[N+](=O)[O-])CC1,-5.3,-8.9,1.2,15.8,-25.2,43.0*,14.4
Fc1ccc(OCc2cc(-c3ccccc3)no2)cc1,1.4,-10.5,19.9,.,5.5,-0.6,.
O=C(CSc1nnc(NC(=O)c2cccc(F)c2)s1)NCC1CCCO1 (centres undefined),-0.4,35.6,1.9,.,0.0,-20.7,.
COC(=O)C1=C(C)NC(C)=C(C(=O)OC)C1c1ccc(-c2cccc([N+](=O)[O-])c2)o1,-7.1,-8.2,-7.8,-10.4,-10.5,46.6*,36.6
O=C(NCCc1ccccc1)C(=O)NCC(c1ccco1)N1CCOCC1 (centres undefined),-10.7,-4.5,-9.8,2.9,-18.1,42.8*,4.9
CSc1nc(N(C)CCO)c2sc3nc(-c4ccco4)c4c(c3c2n1)CCC4,9.8,-1.5,11.8,6.4,3.6,-7.4,.
COc1ccccc1C(C)Nc1ccc(S(=O)(=O)N2CCN(C)CC2)cc1[N+](=O)[O-] (centres undefined),6.0,4.6,-1.3,.,15.6,39.1*,12.9
OCc1ccccc1O[C@@H]1O[C@H](CO)[C@@H](O)[C@H](O)[C@H]1O,1.7,13.1,-2.7,.,-2.8,48.9*,3.2
Cc1ccc(C(=O)Nc2ccc(N3CCCCC3)cc2)cc1,-19.3,46.8,-9.2,.,-6.7,12.3,.
Cc1ccccc1C(=O)N1CCN(c2ccc(NC(=O)c3ccc([N+](=O)[O-])o3)cc2)CC1,5.5,71.4*,9.3,.,-6.8,39.2*,7.1
CCCCC(CC)C(=O)NCc1ccc(F)cc1 (centres undefined),-4.2,5.4,5.5,20.1,-1.5,19.1,.
O=C(c1ccccc1C(=O)N1CCN(c2ccccc2)CC1)N1CCN(c2ccccc2)CC1,4.0,-3.2,3.7,12.9,9.9,49.2*,17.8
COc1ccc(OC2(C)CCN(Cc3ccccc3OC(F)F)C2)cc1 (centres undefined),.,0.5,.,.,.,10.8,.
c1ccc2c(C3=NNC(=NC4CCCCC4)SC3)c[nH]c2c1,-9.7,3.0,5.1,-1.3,4.9,-4.0,.
CCN1CCN(Cc2ccc(NC(=O)c3ccc(C)c(NC(=O)c4nccn4C)c3)cc2C(F)(F)F)CC1,4.3,7.5,3.6,19.0,5.7,5.8,.
CCn1cc(/C=C/C(=O)Nc2ccn(Cc3c(F)c(F)cc(F)c3F)n2)cn1,13.4,0.0,1.3,11.9,6.8,29.2*,65.6*
N#CC(C#N)=c1ccc2c(c1)N1C3=C(CCCC3)CC3CCCCC31N=2 (centres undefined),24.6,13.3,18.9,13.9,21.3,42.8*,7.1
O=C(O)c1ccccc1C(=O)N1CCN(c2ccccc2)CC1,-0.6,-4.1,4.9,5.5,-5.0,6.5,.
CCOCCSc1nc2c(c(=O)[nH]c(=O)n2C)n1CCCc1ccccc1,1.4,-5.4,11.5,-10.2,-1.7,44.2*,33.6
C=C(C(=O)O)C1CCC2(C)CCCC(C)(O)C2C1 (centres undefined),-3.1,20.2,-6.3,1.3,-7.7,47.9*,-0.2
Cc1onc(-c2ccccc2Cl)c1-c1nc(-c2ccccn2)no1,1.1,19.0,9.6,11.9,-0.8,40.8*,10.5

# Assay outcomes (PubChem)
